An excerpt weighted towards active compounds, which were near 13% of everything screened.
Pf growth 48h = P. falciparum growth inhibition at 48 hours (one generation); P. falciparum luciferase growth in erythrocytes, 48 h; Potency, µM (series often up to 28.7 µM), for inactives: at the top dose activity change, negative = inhibition, hits mostly inhibitors; 310,000 tested, 5.9% active; also: potency is read from the fitted curve at half-maximal effect
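In quantitative HTS format, infected erythrocytes bearing luciferase-reporter parasites were treated for a single generation at 37 C. Luminescence after adding detection reagent served as the growth measure.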
HCV inhibitor = HCV inhibition | Huh7.5.1 HCVcc-Cre infection, luciferase reporter, 44 h | 340,000 tested, 3.4% active | Potency, µM (highest dose often 41.8 µM), for the others: at the top dose activity change, negative = inhibition, actives largely listed as inhibitors | AID 651820; also: potency is read from the fitted curve at half-maximal effect
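After 44 h co-culture of compound, cells and HCVcc-Cre (~0.5 moi), substrate is added for 15 min at room temperature and luciferase measured over 15 sec. Cells were seeded at 1,000/well and pre-cultured 4 h.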
Pf growth 96h = P. falciparum growth inhibition at 96 hour, primary screen for plastid delayed-death inhibitors; 320,000 tested, 6.9% active; Potency, µM (highest dose often 28.7 µM), without a hit: top-dose activity change, negative = inhibition, most hits filed as inhibitors; P. falciparum luciferase reporter growth, 96 h; also: potency is read from the fitted curve at half-maximal effect
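Cell-based qHTS: luciferase-tagged P. falciparum in erythrocytes (2% hematocrit, 0.05% parasitemia final) incubated with compounds for 96 hours, 37 C, 5% CO2; luciferase detection reagent then added and luminescence measured.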
HCMV antiviral = human cytomegalovirus inhibition | HFF cells, HCMV-luciferase reporter, 72 h; active compounds read low | activity change, negative = inhibition, % at 57.5 µM | 410,000 tested, 4.5% active | AID 1259415; in the data active = activity change below about -60%; inconclusive = no clear call, values can overlap the other calls; inactive = above about -39%
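Human foreskin fibroblasts infected with luciferase-reporter HCMV at MOI 1 PFU/cell, compounds at two doses. Luciferase measured 72 h post infection; normalized to buffer-only basal and Salinomycin (10uM) controls.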
* = called active by the depositor; i = inactive; ? = inconclusive; . = no result given; [ ] = another dose, or the depositor's remark. Unless noted, calls follow the shape of the dose curve; as a rule, active = well fitted inhibition curve with a large enough effect; inconclusive = small, poorly fitted or top-dose-only effect, or another doubt; inactive = no such curve, though single readings can be large or run the other way. % is scaled to controls: 0 for no effect and ±100 for the full control effect.

SMILES	Pf growth 48h	HCV inhibitor	Pf growth 96h	HCMV antiviral
COc1cc(C(=O)NCc2ccccc2)ccc1OC(F)F	4.4%	-0.4%	?	-27.1
CCCCC(=O)OCC(=O)C1(O)Cc2c(O)c3c(c(O)c2C(OC2CC(NC(=O)C(F)(F)F)C(O)C(C)O2)C1)C(=O)c1c(OC)cccc1C3=O (configuration not stated)	.	3.55µM*	.	-98.4*
O=C(Nc1ccc2c(c1)OCO2)c1cccs1	53.1%	11.0%	7.0%	33.2
CCOC(=O)c1sc(NC(=O)CSc2nnnn2-c2ccccc2)c(C(=O)OCC)c1C	-5.0%	0.1%	-12.2%	.
Cn1c(/C(C#N)=C/c2ccncc2)nc2ccccc21	-4.1%	-2.0%	6.9%	11.9
C=CC[C@H](CC(=O)N(CCO)Cc1ccccc1)C(=O)N[C@@H](COC(=O)[C@H](CC=C)CC(=O)OC(C)(C)C)Cc1c[nH]c2ccccc12	.	?	.	52.7
Cc1cccc(OCCn2c(CCCO)nc3ccccc32)c1	14.7µM*	11.8%	?	0.8
CSc1ccc(-c2sc(Nc3cccc4ccccc34)n[n+]2-c2ccccc2)cc1	?	8.91µM*	?	-15.3
O=C(CSc1nc(C2CC2)nc2ccccc12)Nc1ccccc1N1CCOCC1	?	?	17.7%	-72.0*
COc1cc2c(cc1O)C[C@H]1NCCc3cc4c(c-2c31)OCO4	?	10.9%[8.37 µM]	?	-84.0*
O=C(Nc1nc(-c2cc(F)ccc2F)cs1)C1=NN(c2ccccc2)C(=O)CC1	?	2.5%	?	61.3
COc1ccc(/C=N/Nc2cc(C)nc(-n3nc(C)cc3C)n2)cc1	1.47µM*	?	?	-98.6*
O=C(NCCCN1CCN(CCCNC(=O)c2cc([N+](=O)[O-])ccc2Cl)CC1)c1cc([N+](=O)[O-])ccc1Cl	4.65µM*	?	?	14.9
COC(=O)C1=C(C)OC(N)=C(C#N)C1c1cccnc1 (configuration not stated)	-14.2%	-4.4%	.	-13.7
Cc1ccc(-c2n[nH]c(=S)n2/N=C/c2ccc(C)s2)cc1	11.7µM*	0.1%	11.7µM*	13.8
O=C(NCc1ccc(Cl)cc1)C1CCCN(c2nc3ccccc3n3cccc23)C1 (configuration not stated)	.	.	.	-0.8
CCc1ccc(Nc2n[n+](-c3ccccc3)c(-c3ccc(SC)cc3)s2)cc1	?	-25.5%	4.65µM*	-65.0*
COc1cc(OC)c(-c2sc(Nc3ccccc3)n[n+]2-c2ccc(F)cc2)cc1OC	10.9%	5.9%	19.7%	-9.5
Cc1cccc(S(=O)(=O)N2CCCc3ccccc32)c1	-45.5%	1.1%	0.0%	16.9
O=C(c1cc(-c2ccccc2Cl)nc2ccccc12)N1CCC1	-11.2%	4.7%	-7.1%	-9.5
COc1cc2c(cc1OC)C1(CCCC1)CNC2c1cccc([N+](=O)[O-])c1 (configuration not stated)	?	1.1%	3.29µM*	-37.6
Oc1ccc(Nc2nc3ccccc3n3cnnc23)cc1	.	.	.	-12.2
N=c1c2c(n(Cc3ccc(Cl)cc3)c3c1CCC3)CCC2	0.208µM*	?	25.1%	-102.1*
Cc1cc(N/N=C/c2cccc([N+](=O)[O-])c2)nc(-n2nc(C)cc2C)n1	?	?	1.04µM*	?
COc1cc([C@@H]2C[C@H]3CN(c4ccccc4)C(=O)[C@]34CCCN24)cc(OC)c1OC	?	-27.4%	i	?
SMILES	Pf growth 48h	HCV inhibitor	Pf growth 96h	HCMV antiviral
O=C(NN1CCOCC1)c1cc(-c2cccc(Cl)c2)nc2ccccc12	0.9%	?	24.7%	12.2
COC(=O)Nc1ccc(S(=O)(=O)N2CCCc3cccc(O)c32)cc1	-3.8%	11.2µM*	0.5%	-23.8
CCOC(=O)c1csc(-n2nc(C)cc2C(F)(F)F)n1	?	-12.0%	10.9%	86.2
c1ccc(CSc2nnc(-c3ccco3)n2Cc2ccco2)cc1	?	-14.2%	?	4.4
COc1ccc(NC(=O)CCN2CCN(Cc3ccccc3)CC2)c(OC)c1	?	11.3%	48.0%	-1.2
COc1ccc(OC)c(NC(=O)CCN2CCN(Cc3ccccc3)CC2)c1	13.1µM*	?	-5.5%	-6.5
CC(C)c1ccc(N2C(=O)/C(=C/N(C)C)SC2=S)cc1	?	-2.9%	9.7%	-60.1*
COc1ccc(OC)c(/C=N/NC(=O)CCN2CCN(C(c3ccccc3)c3ccccc3)CC2)c1	-2.9%	10µM*	?	-10.6
CCC(=O)N1CCc2cc(S(=O)(=O)NCCC(=O)Nc3ccc(C)cc3C)ccc21	.	.	.	-15.6
C#CCN1CCN(c2cccc(C(F)(F)F)c2)CC1	35.2%	7.5%	20.3%	?
COc1cccc2c(SCC(=O)N/N=C/c3ccc(O)cc3O)cc(C)nc12	?	?	43.2%	58.9
CCCCOc1[nH]c2nc(-c3ccco3)n(Cc3ccco3)c(=N)c2c1C#N	5.86µM*	?	13.0%	-18.9
COc1ccc(C)cc1-n1c(=O)c2ccccc2c2ccccc2c1=O	2.4%	5.3%	39.1%	?
O=C(Nc1cccc(NC(=O)c2cc([N+](=O)[O-])ccc2Cl)n1)c1cc([N+](=O)[O-])ccc1Cl	.	1.12µM*	.	.
CC(C)c1ccc(NS(=O)(=O)c2ccc(N3C(=O)CCC3=O)cc2)cc1	31.8%	16.2%	-11.5%	-25.2
Clc1cccc(CN2CCc3c([nH]c4ccccc34)C2)c1Cl	1.85µM*	?	?	-91.0*
COc1cccc(C(=O)n2nc(-c3ccco3)nc2NCc2cccs2)c1	.	.	.	22.6
COC(=O)c1[nH]c2ccccc2c1NC(=O)C(C)N1CCOCC1 (configuration not stated)	2.9%	1.0%	-12.7%	29.6
O=C1/C(=C\c2cccs2)CCC/C1=C/c1cccs1	134.4%	.	182.5%	.
Cc1c(O)c(CN2CCCCC2)cc2c1oc(=O)c1ccccc12	0.329µM*	-7.5%	0.465µM*	-3.9
O=C(CSCc1c(Cl)cccc1Cl)Nc1ccc2c(c1)OCCO2	49.4%	?	3.29µM*	-36.7
CCN1CCN(c2cc(C)c3cc(NC(=O)Cc4ccccc4OC)ccc3n2)CC1	11.7µM*	?	?	7.5
Cc1ccc(O)c(N=NC2=C(O)CC(C)(C)CC2=O)c1	?	?	?	-101.2*
CCOC(=O)N1CCN(C(=O)CCCn2nc(C)c3sc4ccccc4c3c2=O)CC1	5.22µM*	-3.8%	13.9%	-8.2
CCOc1ccc(NC(=O)CN2C(=O)NC(C)(c3ccc(OC(F)F)cc3)C2=O)cc1 (configuration not stated)	1.04µM*	-12.8%	?	-18.0
N#C/C(=C\c1ccc(Sc2nc3ccccc3[nH]2)o1)c1ccccc1	.	10µM*	-76.3%	-96.0*
CCOC(=O)C1CSCCS(=O)(=O)N1Cc1ccc(F)cc1F (configuration not stated)	.	.	.	-17.5
